The values below come from PubChem BioAssay (Tox21).

“And” between values parts separate entries of the source, which are not always exact repeats. Equal values may be shown once. Results filed as inconclusive are left out. The source made the active and inactive calls. Calls come from the whole dose curve; as a rule, active = well fitted inhibition curve with a large enough effect in the repeat runs; inconclusive = weak or mixed curves; inactive = no such curve, though single readings can be large or run the other way.
% is set by controls: 0 for no effect and ±100 for the full control effect; potency is the fitted concentration of half-maximal effect.

Cytochrome P450 2C19 (Homo sapiens), sequence (P33261 whole entry, looked up): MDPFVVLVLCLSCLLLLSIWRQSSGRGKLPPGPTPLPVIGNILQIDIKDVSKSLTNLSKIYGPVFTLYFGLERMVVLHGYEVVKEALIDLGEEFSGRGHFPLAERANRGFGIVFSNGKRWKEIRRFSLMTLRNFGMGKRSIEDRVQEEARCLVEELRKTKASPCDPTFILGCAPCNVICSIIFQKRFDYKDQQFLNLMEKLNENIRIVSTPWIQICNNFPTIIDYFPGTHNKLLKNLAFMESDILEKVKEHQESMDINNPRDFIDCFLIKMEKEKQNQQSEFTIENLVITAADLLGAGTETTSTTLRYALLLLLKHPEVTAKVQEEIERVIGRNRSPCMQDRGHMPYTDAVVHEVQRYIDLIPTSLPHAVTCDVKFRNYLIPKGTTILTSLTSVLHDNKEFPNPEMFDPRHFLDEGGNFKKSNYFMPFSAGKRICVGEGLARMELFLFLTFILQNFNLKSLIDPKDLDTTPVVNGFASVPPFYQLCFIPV

This experiment has as its target Cytochrome P450 2C19 (Homo sapiens) (UniProt P33261). Description: Cytochrome P450 Family 2 Subfamily C Member 19 (CYP2C19) small molecule antagonists: luciferase reporter qHTS assay (AID 1671197). Note: nearly all actives have a fitted effect of over 65% in size. The note with it: P450-Glo CYP2C19 enzyme, luciferin luminescence, 1 h; series mostly up to 115 µM; activity change, negative = inhibition: at the top concentration. The text has this:
National Center for Advancing Translational Sciences [NCATS]
U.S. Environmental Protection Agency [EPA]
National Institutes of Environmental Health Sciences [NIEHS]
National Toxicology Program [NTP]
U.S. Food and Drug Administration [FDA]
Cytochrome P450 (CYP) enzymes are membrane-bound hemeproteins that play a key role in metabolism of drugs and xenobiotics. Evaluation of the effect of chemicals on CYP isozymes is useful to minimize the adverse drug reactions and toxicities in drug development process. Tox21 chemicals were tested for their effect on CYP enzyme activities by using P450-Glo (TM) screening systems (Promega Corporation, Madison, WI). These systems provide a luminescent method containing proluciferin substrates and are converted to luciferin products by CYP isozymes. The luciferin products formed are detected with a luciferin detection reagent, and the amount of light produced is proportional to CYP activity. P450-Glo (TM) CYP2C19 screening system (Catalog. No. V9880) was used to detect the compounds that interfere in CYP2C19 activity. The positive control compound used for CYP2C19 assay is ketoconazole (Sigma-Aldrich, St. Louis, MO).
Tox21 Assay Protocol Summary:
Two ul of enzyme-substrate mix was dispensed into medium binding white/solid 1536-well plates (Greiner Bio-One North America Inc., Monroe, NC) using a BioRaptr Flying Reagent Dispenser (FRD, Beckman Coulter, Brea, CA). Compounds dissolved in DMSO and positive control (ketoconazole) were transferred to the assay plates at 23 nl using a Pintool station (Wako, San Diego, CA). The assay plates were incubated at room temperature for 10 min. Then 2 ul of NADPH regeneration solution was added to each well of the assay plates using an FRD and incubated at 37C for 1 h. The reaction was stopped by adding 4 ul of detection reagent using an FRD and after 20 min incubation at room temperature the luminescence signal was measured using a ViewLux plate reader (Perkin Elmer, Shelton, CT). Data were expressed as relative luminescence units.
For orientation: In a reporter assay the amount or activity of a reporter protein is the signal.
For the molecule `O=S(=O)(O)CCCN1CCOCC1`, the “activity change, negative = inhibition” value is -4.05% (inactive).
`CNC(=O)c1cc(Oc2ccc(NC(=O)Nc3ccc(Cl)c(C(F)(F)F)c3)cc2)ccn1`: the Potency was 27.5 µM (active).
With `CCCCCCCCCCCCCCCCCO`, the activity change, negative = inhibition is -5.64% [at 23.6 µM] (inactive).
Turning to `Clc1ccc(C(c2ccccc2Cl)C(Cl)Cl)cc1` (stereo not given), the Potency was 1.59 µM (active) and 776 nM (active).
Same read-out and setting: the value for `CCCCCCCC/C=C/CCCOC(C)=O` was 31.7 µM (active).
For the molecule `NC(=O)C(=O)N/N=C/c1ccc([N+](=O)[O-])o1`, the “activity change, negative = inhibition” value is -10.2% [at 52.9 µM] (inactive).
On to `CCO[Si](C)(C)OCC`, for which the “activity change, negative = inhibition” value was -16.3% (inactive).
On to `Cc1cc(=O)[nH]c(=O)[nH]1`, for which the “activity change, negative = inhibition” value is 16% (inactive).
As for `O=C(O)CCn1c2c(c3ccccc31)C[C@H](NS(=O)(=O)c1ccc(F)cc1)CC2`, the “activity change, negative = inhibition” value was -8.1% [at 52.9 µM] (inactive).
As for `Cn1cnc2ncnc(N)c21`, the “activity change, negative = inhibition” value is -3.7% [at 52.9 µM] (inactive).
Take `c1ccc(Nc2cccc3ccccc23)cc1`: the Potency is 5.09 µM (active) and 10 µM (active).
Turning to `Clc1nc2ccccc2s1`, the “activity change, negative = inhibition” value was 1.58% (inactive).
`CCC(C)c1ccccc1` (stereo not given): the “activity change, negative = inhibition” value is -17.6% (inactive).
With `CCCCCCCC/C=C\CCCCCCCC(=O)NCc1ccc(O)c(OC)c1`, the Potency was 15.5 µM (active).
For `CC1(C)COCN1`, the “activity change, negative = inhibition” value is -26.3% (inactive).
On the same count and under the same terms, the value for `CCCCCCS` was 11.2% (inactive); that for `CCCCN(C)C` was 1.5% (inactive).
In the case of `C=CC(C)C#N` (stereo not given), the “activity change, negative = inhibition” value is -0.342% (inactive).
Regarding `CN(C)c1ccc(N=NS(=O)(=O)O)cc1`, the Potency was 0.421 µM (active).
The same measure, in the same setting: under `CCC1(c2cnc[nH]2)Cc2ccccc2C1` stands 0.977 µM (active); under `Cc1cccc(Br)c1`, 35.8 µM (active).
On to `CC(C)=C1CC[C@@H](C)CC1=O`, for which the “activity change, negative = inhibition” value was 15% (inactive).
Regarding `Clc1cccnc1`, the “activity change, negative = inhibition” value was 0.874% (inactive).
With `CC(C(O)c1ccccc1)N(C)CCOC(c1ccccc1)c1ccccc1` (stereo not given), the Potency was 7.76 µM (active).
As for `CCC(C)c1cc([N+](=O)[O-])cc([N+](=O)[O-])c1OC(=O)OC(C)C` (stereo not given), the Potency is 11.2 µM (active).
For `O=C(O)CC(=O)O`, the “activity change, negative = inhibition” value is -16.5% (inactive).
With `COc1ccc(C#N)cc1`, the “activity change, negative = inhibition” value is -6.42% (inactive).
Turning to `CC1CNCC(C)O1` (stereo not given), the “activity change, negative = inhibition” value was 0.752% (inactive).
As for `CCCCCCCCCCCC(=O)N(CC)CC`, the “activity change, negative = inhibition” value was -5.03% (inactive).
As for `CC(=O)Oc1ccc(C2(c3ccc(OC(C)=O)cc3)Oc3ccccc3NC2=O)cc1`, the Potency is 6.92 µM (active).
For the molecule `C[Si](C)(C)Cl`, the “activity change, negative = inhibition” value was 15.9% (inactive).
The same measure, in the same setting: under `O=C1OC(=O)c2ccc3c4c(ccc1c24)C(=O)OC3=O` stands 3.64% (inactive).
On to `CC(=O)OC(OC(C)=O)c1ccc([N+](=O)[O-])o1`, for which the Potency was 16.2 µM (active).
As for `CC1(C)C(=O)N(CO)C(=O)N1CO`, the “activity change, negative = inhibition” value was 1.99% (inactive).
The same measure, in the same setting: under `CCN(CC)CCNc1ccc(CO)c2sc3ccccc3c(=O)c12` stands 14.4% [at 52.9 µM] (inactive); under `c1ccc2c(c1)CCC2`, -13.2% (inactive); under `CCN(CC)c1cccc(C)c1`, 8.68% (inactive).
On the same count and under the same terms, under `CC1CCCNC1` (stereo not given) stands -4.53% (inactive); under `CO[Si](CCC1CCC2OC2C1)(OC)OC` (stereo not given), 11.2% (inactive).
With `CCCCCCOc1ccc(O)cc1`, the Potency was 20 µM (active).
